Only some compounds are listed: those with a hit (about 3.3% of all), similar ones and a draw of the others.
GRIN3A LBD mod: NR3A (human) ligand-binding domain modulation; AID 1259313; NR3A LBD differential scanning fluorimetry, Tm shift; 0% = protein alone, 100% = glycine-bound protein; 340,000 tested, 2.5% active; Tm shift relative to glycine control, % at 25 µM;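 active = melting temperature shift of at least 10% of the positive control shift, at one fixed dose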
UBC9 SUMO inh: SUMOylation inhibition | P63279 | HTRF SUMOylation assay, SAE1/SAE2 + UBC9, in vitro | inhibition, % at 35 µM | 290,000 tested, 0.36% active; in the data active = inhibition above about 50%, passing the limit was not always enough
Target sequence (P63279 whole entry, looked up): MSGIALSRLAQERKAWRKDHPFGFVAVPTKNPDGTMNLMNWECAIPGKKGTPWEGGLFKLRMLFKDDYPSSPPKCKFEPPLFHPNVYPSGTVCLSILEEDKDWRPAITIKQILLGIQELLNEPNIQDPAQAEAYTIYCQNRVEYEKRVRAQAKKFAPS
HGIII-sPLA2 inh: Inhibits HGIII-sPLA2 liposome hydrolysis, primary screen. QFRET BODIPY PC-A2 liposome hydrolysis, fluorescence. inhibition, % at 12.2 µM. 370,000 tested, 0.56% active. AID 743126;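 active = inhibition above mean plus 3 SD of compounds lying within the high and low control bounds, cut at about 19% in these data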;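 note: 0% = median of test compound wells and 100% = no enzyme DMSO wells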
UBC13 inh: blocks human UBC13 polyubiquitin chain formation; P61088; inhibition, % at 20 µM; AID 485273; TR-FRET; 330,000 tested, 0.47% active; in the data active = inhibition above about 45%, passing the limit was not always enough
Target sequence (P61088 whole entry, looked up): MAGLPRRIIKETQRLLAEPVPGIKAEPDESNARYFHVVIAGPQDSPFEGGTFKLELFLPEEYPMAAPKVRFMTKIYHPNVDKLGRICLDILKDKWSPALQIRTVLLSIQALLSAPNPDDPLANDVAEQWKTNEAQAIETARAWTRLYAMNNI
* marks the source's active call; other numbers are inactive results; i = inactive; / = not tested or not shown.

SMILES	GRIN3A LBD mod	UBC9 SUMO inh	HGIII-sPLA2 inh	UBC13 inh
CCn1c(SCC(=O)N/N=C/c2cccc(Oc3ccccc3)c2)nnc1-c1ccccc1	/	/	-16	/
CCN(CC)S(=O)(=O)c1ccc(N2CCCC2)c(NS(=O)(=O)c2ccccc2)c1	16*	1	6	4
CCCCCCCC(=O)N1CCN(c2cc3c(cc2F)c(=O)c(C(=O)O)cn3CC)CC1	0	5	-3	40
Cc1ccc(N2C(=O)C3C4C=CC(CNC(=S)Nc5cccc(Cl)c5)(O4)C3C2=O)cc1 (configuration not stated)	20*	0	-6	-13
O=C(CCc1ccccc1)NC(NC(=S)Nc1ccc(Br)cc1)C(Cl)(Cl)Cl (configuration not stated)	14*	18	-1	-21
CC12CCC(C(=O)NCc3ccc(Cl)cc3)(OC1=O)C2(C)C (configuration not stated)	11*	-5	-2	-7
CC(=O)Nc1ccc(S(=O)(=O)N2CN(c3ccc(C)cc3)c3nc4ccccc4nc32)cc1	16*	-5	-17	11
COC(=O)c1c(NC(=O)Nc2ccc(Cl)cc2)sc(C)c1C	-10	18	9	1
COC(=O)[C@]12C[C@H](CC(=O)NCc3cccc4ccccc34)C(=O)N(Cc3cccc4ccccc34)C1=C[C@H](C(C)(C)C)O[C@@H]2C	/	/	-3	/
Cc1csc(N(C(=O)c2cccc(S(=O)(=O)N3CCCC3)c2)c2ccccc2)n1	1	-4	-4	4
Cc1ccc(OCc2nnc(SCCN3CCOCC3)n2C)cc1	0	32	1	9
O=C(O)CCCN1C(=O)/C(=C/c2ccc(-c3nc4ccccc4s3)o2)SC1=S	26*	4	0	-141
CCCOc1ccc(C(=O)NCCO)cc1	2	15	-1	-16
CCOC(=O)C(Oc1ccc2c(-c3ccccc3)cc(=O)oc2c1)c1ccccc1 (configuration not stated)	11*	-7	0	5
CC(=O)Nc1ccc2oc(-c3ccccc3)nc2c1	-2	34	1	16
O=C(CN1CCCC1)NC12CC3CC(CC(C3)C1)C2	10*	3	-5	-11
Cc1[nH]cnc1/C=N\NC(=O)c1cccc(S(=O)(=O)N(C)C)c1	/	/	9	/
CCOC(=O)c1c(CSC(=N)N)n(-c2ccc(Br)cc2)c2cc(Br)c(OC(C)=O)cc12	-4	-38	11	/
COc1ccc(C(=O)N/N=C/c2ccc(OC(=O)c3ccccc3)cc2)cc1	1	14	16	-8
Cc1ccc(-c2c(C(=O)N/N=C/c3ccc(OC(C)C)cc3)nnn2-c2nonc2N)cc1	8	/	-9	2
CC(=O)c1ccc(NC(=O)c2ccc(C)c(Br)c2)cc1	28*	16	-1	5
S=C(Nc1ccc(Oc2ccc(NC(=S)NC3CCCCC3)cc2)cc1)NC1CCCCC1	32*	-29	-7	-18
CCOC(=O)[C@@]12CCC3=C1N(CCC3)C(=O)[C@H](CC(=O)NCCc1ccccc1OC)C2	/	/	12	/
N#CCC(=O)Nc1ccc(C(=O)OCC(=O)Nc2ccccc2Sc2ccccc2)cc1	16*	18	-45	9
CCCCCCc1c[nH]c2ccc(O)c(-c3ccccc3)c12	/	/	-8	/
SMILES	GRIN3A LBD mod	UBC9 SUMO inh	HGIII-sPLA2 inh	UBC13 inh
CCC(=O)Nc1nnc(SCc2ccc(F)cc2)s1	-7	8	-2	1
O=[N+]([O-])c1ccc(NC(=S)NCCc2ccccc2)cc1	35*	3	-15	5
COc1ccc(S(=O)(=O)Nc2ccc(S(=O)(=O)Nc3ccc(F)cc3)cc2)cc1C	16*	-25	-125	-4
Cc1ccc2nc(N/N=C\c3ccc([N+](=O)[O-])o3)nc(-c3ccccc3)c2c1	-8	22	5	-143
CC1CCN(S(=O)(=O)c2ccc(NC(=O)C3CCCCC3C(=O)O)cc2)CC1 (configuration not stated)	11*	/	/	/
Cc1n[nH]c(=S)n1/N=C/c1ccc(OCc2ccc(Cl)cc2Cl)cc1	-5	2	3	-17
COc1ccc(/C=N/NC(=O)c2ccc(OC)c(OC)c2)cc1COc1c(F)c(F)c(F)c(F)c1F	12*	8	-6	-3
COc1cc2ccccc2cc1C(=O)Nc1ccc2oc(=O)ccc2c1	15*	12	-4	0
Nc1[nH]c(C(=O)c2ccccc2)c(-c2ccc(Cl)cc2)c1C(=O)NCCC1=CCCCC1	/	/	-1	/
Cc1cc2ncn(S(=O)(=O)N(C)C)c2cc1C	0	-4	-1	3
CC1(NC(=O)c2ccc(C#Cc3cccc(F)c3)cn2)COC1	/	/	-4	/
COc1ccc(NC(=O)CN(C)C(=O)c2cn(-c3ccccc3)nc2-c2ccc(Cl)cc2)cc1	27*	/	-12	-17
O=S(=O)(c1ccc(-c2csc(Nc3ccc(F)cc3)n2)cc1)N1CCCC1	24*	-2	-5	1
Cc1ccc(CNC[C@@]23CO[C@H](c4ccc(Cl)cc4)N2[C@@H](c2ccc(Cl)cc2)SC3)o1	/	/	2	/
COC(=O)[C@]12C[C@H](CC(=O)N3CCOCC3)C(=O)N(CCC3=CCCCC3)C1=C[C@H](C(C)C)O[C@@H]2C1CC1	/	/	-3	/
CC(=O)Nc1c(-c2ccc(C(F)(F)F)cc2)nc2ncccn12	/	/	2	/
CS(=O)(=O)N(CC(=O)N1CCc2ccccc2C1)c1cccc(F)c1	2	4	-8	4
C/C(=N\Nc1ncc(Cl)cc1Cl)c1ccc(OC(F)F)cc1	-20	16	4	-8
O=C(/C=C/c1ccc2c(c1)OCO2)c1ccc(O)cc1O	32*	/	-26	/
Cc1nn(CCC(=O)NNC(=O)Nc2ccccc2)c(C)c1[N+](=O)[O-]	/	/	2	/
Cc1ccccc1Oc1cc(-n2ncc(Cl)c(Cl)c2=O)ncn1	7	-80	21*	/
Cn1cccc1/C=N/NC(=O)c1sc2cc(Cl)ccc2c1Cl	/	56*	5	-3
Cc1cc(F)ccc1C(=O)N1CCC(Oc2cccnc2)CC1	/	/	1	/
O=C(c1ccc(OC2CCN(Cc3ccccc3C(F)(F)F)CC2)cc1)N1CCCCC1	19*	-2	-10	0
Clc1ccc(-c2nnc(-c3ccccc3)c(-c3c[nH]c4ccccc34)n2)cc1	-2	21	10	-11
SMILES	GRIN3A LBD mod	UBC9 SUMO inh	HGIII-sPLA2 inh	UBC13 inh
O=C(COCc1ccccc1)NC1CCCCN(Cc2cccc(Cl)c2)C1=O (configuration not stated)	/	/	-2	/
O=C(Cc1ccc(Cl)cc1)Nc1cccc(S(=O)(=O)Nc2ccccc2F)c1	6	0	-30	4
COc1ccccc1NC(=O)COC(=O)Cc1c[nH]c2ccccc12	-4	-10	-57	-6
Cc1[nH]n(-c2nc(-c3ccc(Cl)cc3)cs2)c(=O)c1N=Nc1ccc(O)cc1	19*	-6	-6	-160
Cc1cccc(C(=O)Oc2ccc(/C=N/NC(=O)c3ccccc3O)cc2)c1	19*	4	-23	-6
CC(=O)N1CCN(C(=O)CSc2nc3cccnc3n2C)CC1	/	/	5	/
